The record followed here is PubChem BioAssay AID651719 (The Scripps Research Institute Molecular Screening Center, 2012).

The whole screen tested about 360,000 compounds, of which about 1,600 (0.44%) were called active. Shown is part of a subset that was picked to be rich in actives. A number with no mark means an inactive call.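 The calls were made as follows: active = inhibition above the screen-wide average plus 3 SD (cut at about 13% in these data); inactive = the rest.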

Chain of Galanin receptor type 3 (Homo sapiens) (O60755 1-299 limits assumed): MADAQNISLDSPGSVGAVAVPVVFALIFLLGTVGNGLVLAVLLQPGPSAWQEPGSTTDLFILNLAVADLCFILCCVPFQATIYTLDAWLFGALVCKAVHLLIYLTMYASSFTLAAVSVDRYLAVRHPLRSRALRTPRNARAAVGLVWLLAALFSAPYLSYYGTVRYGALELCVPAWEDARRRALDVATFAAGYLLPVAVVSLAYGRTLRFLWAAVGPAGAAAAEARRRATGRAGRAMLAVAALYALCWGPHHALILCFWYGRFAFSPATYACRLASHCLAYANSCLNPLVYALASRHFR

The assay concerns the target Galanin receptor type 3 (Homo sapiens) (UniProt O60755). As to the kind of experiment: blockers of human galanin receptor 3 – cell-based, fluorescence readout, primary screen (AID 651719).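 Also: forskolin and galanin both at EC90 stimulate the cells; cAMP rise reported by CNG channel membrane potential dye signal; 0% = forskolin plus galanin with DMSO and 100% = forskolin alone.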 The settings on record: HEK293 GalR3-CNG cAMP membrane potential fluorescence; at 3 µM; stronger effect = higher value; galR3 body fused to GalR1 C-terminus.
By inhibition is commonly meant the change of the read-out against control, counted positive when it falls. As to `COc1cc2c(cc1OC)C(c1cccc([N+](=O)[O-])c1)=NCC2`, the inhibition was 13.9% (active).
The figure for `COc1ccc(C(=O)NC2CC(C)(C)Cc3c2cnn3-c2ccccc2C)o1` (centres undefined) is -3.9%; for `O=C(CSc1nnc(-c2ccco2)n1CC1CCCO1)c1ccccc1` (centres undefined) it is -2.73%; for `COC(=O)c1ccc(CN2C(=O)[C@]3(OCCC=C[C@H]3C)c3c(Br)cccc32)cc1` it is -6.8%.
Consider `CCNC(=S)Nc1ccc(OC(F)(F)F)cc1`, for which the inhibition is 13.5% (active).
The figure for `C[C@H]1[C@H](c2ccccc2)Oc2cc(Br)ccc2S(=O)(=O)N1Cc1cccc(F)c1` is -2.05%; for `O=C1COc2ccc(C(=O)COC(=O)CCOc3ccccc3)cc2N1` it is -1.45%.
Regarding `CCCCCCCCN1C(=O)[C@@H](CC(=O)N2CCN(C(=O)OCC)CC2)C[C@@]2(C(=O)OC)C1=C[C@H](C1CCCC1)O[C@@H]2C`, the inhibition is -3.33%.
In the case of `COC(=O)Cc1nnn2c1[C@H](C)[C@H](c1ccccc1Br)OCC2` it was -3.41%.
Consider `CC(=O)c1c(C)[nH]c(C(=O)COC(=O)c2cccs2)c1C`, for which the inhibition is -4.13%.
With `CC(=O)c1ccc(NC(=O)N[C@@H](Cc2ccccc2)C(=O)O)cc1`, the inhibition is -4.01%.
`OC[C@@H]1CN(Cc2ccc(F)cc2)C[C@H](n2cnc3c(NC4CCCC4)ncnc32)O1`: the inhibition is -2.96%.
The figure for `Cn1c(CN2CCOCC2)nc2cc(NC(=O)c3ccc(Cl)cc3)ccc21` is 74.6% (active); for `O=C(NCC(=O)N(CC1CCCO1)C(C(=O)NC1CCCCC1)c1ccccc1)c1ccco1` (centres undefined) it is -3.5%; for `CC1CCCN(c2cccc3c2S(=O)(=O)N(Cc2ccc(F)cc2)[C@@H](C)[C@H](c2ccccc2)O3)C1` (some centres undefined) it is -4.47%.
Take `Nc1ccn([C@@H]2O[C@H](C(=O)N[C@H]3CCCCNC3=O)[C@@H](O)[C@H]2O)c(=O)n1`: the inhibition was -3.96%.
Regarding `O=C(Nc1ccccc1Cl)c1ccccc1S(=O)(=O)c1ccccc1[N+](=O)[O-]`, the inhibition is 0.75%.
In the case of `COC(=O)C1=C(C)N(Cc2ccccc2C(F)(F)F)C(=NCc2ccc(OC)cc2)NC1c1cccc(C(F)(F)F)c1` (centres undefined) it was -3.7%; in that of `N#Cc1c(N)nc2c3c(sc(=N)c2c1N)NC(=O)CC3c1ccccc1Cl` (centres undefined), 62.4% (active).
The figure for `COc1ccccc1Cc1c(-c2ccc(F)cc2)nc2ccc(C)cn12` is -8.12%.
In the case of `CCCc1nc2c([nH]1)C(c1cccnc1)C(C#N)=C(N)O2` (centres undefined), the inhibition was -0.27%.
`CCOC(=O)C1CSCCS(=O)(=O)N1Cc1ccc(Cl)cc1` (centres undefined): the inhibition is -4.45%.
The figure for `O=C(NCCSCc1ccccc1)c1ccc(Cl)c(S(=O)(=O)N2CCOCC2)c1` is -7.04%.
The figure for `COc1cccc(NC(=O)N(C)C[C@@H]2OCc3cn(nn3)CCCC(=O)N([C@@H](C)CO)C[C@H]2C)c1` is -0.11%.
In the case of `COc1cccc(CNC(=O)[C@H]2CCCN2C(=O)[C@H]2CCCN2C(=O)c2ccc(F)cc2)c1` it was -5.33%; in that of `CCCn1nc(C(=O)NNC(=O)CSCC(=O)Nc2cc(C)on2)c2ccccc2c1=O`, 21.7% (active); in that of `Cc1ccc(F)cc1NC(=O)CSCc1c(C)noc1C`, -4.98%.
On to `Cc1cc(C(=O)OCC(=O)N2c3ccccc3NC(=O)C2(C)C)c(C)n1-c1ccccc1`, for which the inhibition was -4.87%.
The figure for `CN1CCCCC(NC(=O)C(C)(C)C)C1=O` (centres undefined) is -7.34%; for `Cc1c(Cl)cccc1NC(=O)CSc1ccc(-c2cccnc2)nn1` it is 14.3% (active); for `Cn1cnc([N+](=O)[O-])c1Sc1n[nH]c(N)n1` it is -10.2%.
In the case of `CCn1c(-c2cc(OC)ccc2OC)csc1=Nc1c(C)n(C)n(-c2ccccc2)c1=O`, the inhibition is 12.9% (active).
The figure for `COC(=O)C1=C(C(=O)OC)C2C=C(C(C)C)C1C(=O)C2(C)O` (centres undefined) is -4.32%; for `COC(=O)[C@]12C[C@H](CC(=O)NCCc3ccccc3OC)C(=O)N(Cc3ccccc3)C1=C[C@H](C(C)C)O[C@@H]2C1CC1` it is -6.79%.
In the case of `CC1(C)OC(=O)C2=C(CC(CCc3ccccc3)OC2c2ccc(Cl)cc2)O1` (centres undefined) it was -5.79%.
The figure for `O=C(C1CCCN(S(=O)(=O)c2ccccc2)C1)N1CCN(c2ccc(F)cc2)CC1` (centres undefined) is -0.67%.
Consider `CCCCOCC1CN(CCCC)S(=O)(=O)c2c(Oc3ccc(F)cc3)cccc2O1` (centres undefined), for which the inhibition is 2.7%.
In the case of `CC1(C(=O)NS(=O)(=O)c2ccccc2)CCN1C(=O)Cc1ccc(-c2ccccc2)cc1` (centres undefined) it was 0.25%; in that of `Cc1cc(NCCc2c[nH]c3ccccc23)ccc1Oc1cccnc1`, -8.42%.
Consider `OC[C@@H]1CN(Cc2cccs2)C[C@H](n2cnc3c(NC4CCCC4)ncnc32)O1`, for which the inhibition was -8.57%.
The figure for `Nc1ncnc2c1ncn2[C@@H]1O[C@H](C(=O)N[C@@H](CCc2ccccc2)C(=O)NCC(=O)N2CCOCC2)[C@@H](O)[C@H]1O` is -4.93%; for `COC(=O)c1nc(NC(=O)c2ccc(C(C)(C)C)cc2)n[nH]1` it is -1.62%.
In the case of `COC(=O)[C@]12C[C@H](CC(=O)NCc3ccc(OC)c(OC)c3)C(=O)N(Cc3ccccc3)C1=C[C@H](C(C)C)O[C@@H]2C1CC1` it was 3.98%; in that of `CN(CCc1cn[nH]c1)C(=O)CC1C(=O)NCCN1Cc1cccc(Oc2ccccc2)c1` (centres undefined), -7.77%.
In the case of `Cc1nc2ccccc2cc1OCc1ccc(F)cc1` it was 80% (active); in that of `CCOC(=O)c1c(NC(=O)CSc2nnc(CNc3ccc(C)cc3C)o2)sc(C)c1C`, -5.1%.
Turning to `O=C(N[C@H](C(=O)N1CCC[C@H]1C(=O)NCCc1ccccc1Cl)c1ccccc1)c1ccccc1`, the inhibition was -7.99%.
Consider `COc1cccc(C(=O)OCC(=O)c2[nH]c(C)c(C(C)=O)c2C)c1`, for which the inhibition was -7.96%.
The figure for `Cc1ccc(C)c(NC(=O)COC(=O)c2nn(C)c(=O)c3ccccc23)c1` is -2.16%; for `CC(C)[C@@H](C(=O)OCC(=O)c1ccc2c(c1)NC(=O)CO2)N1C(=O)c2ccccc2C1=O` it is 42.5% (active).
`O=C(NCC(=O)N(c1ccccc1)C(C(=O)NCC1CCCO1)c1ccccc1)c1cccs1` (centres undefined): the inhibition is 0.38%.
The figure for `CC(CCc1ccccc1)NCC(O)c1cccc([N+](=O)[O-])c1` (centres undefined) is 26.9% (active); for `COc1ccc(C2OCC3(CO2)SC(=O)NC3=O)cc1OC` (centres undefined) it is -2.1%; for `COC(=O)C1=C(C)N(Cc2ccc(C(F)(F)F)cc2)C(=NCc2ccc(C(F)(F)F)cc2)NC1c1cccc(Cl)c1` (centres undefined) it is -3.2%.
